The test system of assay [1] is Human papillomavirus type 1a protein E7 (residues 44-93). Description: small molecules binding HPV E7 44-93 – biochemical, small-molecule microarray, residues 44-93, 635 nm fluorescence, primary screen (AID 1108).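 Further: E7 fragment applied at 1 µg/mL in TBST for 1 h at 4 C; score combines spot fluorescence with its signal to noise ratio.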 Particulars: fluorescence 635 nm, higher = more signal.
The nature of assay [2]: hepatitis C replication reporter changes, two-sided – Huh7 cells, luciferase reporter, HCV replication inhibitor project, primary screen (AID 1109).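 Further: huh7 hepatoma cells harbouring a luciferase neomycin HCV replicon reporter; luciferase luminescence as measure of HCV replicon replication; test concentration not given here.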 The settings on record: Huh7 HCV replicon luciferase reporter, 48 h; higher = more signal. For orientation: A reporter such as luciferase makes a cellular process visible.
The target in assay [3] is Left-right determination factor 2 (Homo sapiens) (UniProt O00292). Put plainly: small molecules binding LEFTY2 protein – biochemical, small-molecule microarray, 635 nm fluorescence scan, primary screen (AID 1110). Particulars: higher = more signal.
Assay [4] deals with Calmodulin-1 (Homo sapiens) (UniProt P0DP23). Description: small molecules binding calmodulin-1 with EGTA – biochemical, small-molecule microarray, Cy5-labelled CALM1, profiling panel (AID 1111).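 Further: labelled calmodulin applied in Tris saline Tween buffer holding calcium plus EGTA and DTT.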 The settings on record: Cy5-CALM1 binding fluorescence, higher = more signal.
Assay [5] has the same target. Description: small molecules binding Ca-loaded calmodulin-1 – biochemical, small-molecule microarray, Cy5-labelled CALM1, plus calcium, artefact control for SMM control-protein annotation, profiling panel (AID 1112).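 Further: score merges spot fluorescence with signal to noise from triplicate slides.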 The settings on record: Cy5-CALM1 binding fluorescence, higher = more signal.
A short description of assay [6]: probe aWnt5a binding to arrayed compounds – biochemical, biotinylated probe, 635/667 nm fluorescence, primary screen (AID 1113).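 Further: score merges 667 nm fluorescence intensity with signal-to-noise per printed feature.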 The settings on record: small-molecule microarray, higher = more signal.
Assay [7] in a line: probe aShh binding to arrayed compounds – biochemical, biotinylated probe, 635/667 nm fluorescence, primary screen (AID 1114).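 Further: probe is biotin-labelled aShh protein from a stem cell growth factor screen; measures binding of labelled protein to compounds printed on the slide; score merges feature fluorescence at 667 nm with signal-to-noise.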 The settings on record: small-molecule microarray, higher = more signal.
Assay [8] is described as follows: probe aNog binding to arrayed compounds – biochemical, biotinylated probe, 635/667 nm fluorescence, primary screen (AID 1115).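 Further: probe is biotinylated aNog protein used at 0.15 µg/mL for 1 h at 4 C; z-score combines 667 nm fluorescence of each spot with its signal to noise.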 The settings on record: small-molecule microarray, higher = more signal.
For assay [9], the target named is Torsin-1A-interacting protein 1 (Homo sapiens) (UniProt Q5JTV8). Description: compound microarray binding of lysate hLAP1 – cell lysate, small-molecule microarray, COS7 lysate, 635/667 nm fluorescence, primary screen (AID 1116). The settings on record: 635 nm fluorescence, higher = more signal.
The target of assay [10] is Alpha-bungarotoxin (Bungarus multicinctus) (UniProt P60615). Put plainly: compounds binding labelled alpha-BTX control protein – biochemical, small-molecule microarray, Alexa647 label, 635/667 nm fluorescence, artefact control for SMM control protein annotation, profiling panel (AID 1117). Particulars: alpha-BTX-A647 binding fluorescence, higher = more signal.

Structures are written as SMILES.

Data on 13 compounds can be found in PubChem BioAssay.

Sequence of Torsin-1A-interacting protein 1 (Homo sapiens) (Q5JTV8 whole entry, looked up): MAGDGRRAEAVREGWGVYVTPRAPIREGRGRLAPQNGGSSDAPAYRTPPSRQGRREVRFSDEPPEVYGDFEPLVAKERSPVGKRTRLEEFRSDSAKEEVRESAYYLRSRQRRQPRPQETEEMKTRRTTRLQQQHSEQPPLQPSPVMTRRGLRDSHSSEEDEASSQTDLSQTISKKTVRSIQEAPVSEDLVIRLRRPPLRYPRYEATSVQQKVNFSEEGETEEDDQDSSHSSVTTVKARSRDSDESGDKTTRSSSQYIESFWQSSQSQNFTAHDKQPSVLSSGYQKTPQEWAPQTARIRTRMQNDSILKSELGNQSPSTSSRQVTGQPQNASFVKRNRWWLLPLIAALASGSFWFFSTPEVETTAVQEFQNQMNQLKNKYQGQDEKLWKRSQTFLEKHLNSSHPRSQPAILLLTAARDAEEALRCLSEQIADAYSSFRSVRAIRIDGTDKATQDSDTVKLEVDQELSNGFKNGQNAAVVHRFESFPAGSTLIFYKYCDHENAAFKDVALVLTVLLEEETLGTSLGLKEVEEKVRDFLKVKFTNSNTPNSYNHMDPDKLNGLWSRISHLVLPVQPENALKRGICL
Sequence of Left-right determination factor 2 (Homo sapiens) (O00292 whole entry, looked up): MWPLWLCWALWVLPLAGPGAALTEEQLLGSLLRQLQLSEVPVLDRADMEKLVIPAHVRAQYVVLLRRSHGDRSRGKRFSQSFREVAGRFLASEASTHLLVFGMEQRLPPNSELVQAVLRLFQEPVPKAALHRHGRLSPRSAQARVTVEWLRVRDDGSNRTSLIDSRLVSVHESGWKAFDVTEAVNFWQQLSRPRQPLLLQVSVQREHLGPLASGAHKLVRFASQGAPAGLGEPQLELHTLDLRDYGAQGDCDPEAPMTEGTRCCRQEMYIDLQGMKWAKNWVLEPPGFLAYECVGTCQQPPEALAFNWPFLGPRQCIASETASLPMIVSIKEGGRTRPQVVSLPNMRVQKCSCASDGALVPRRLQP
Sequence of Alpha-bungarotoxin (Bungarus multicinctus) (P60615 whole entry, looked up): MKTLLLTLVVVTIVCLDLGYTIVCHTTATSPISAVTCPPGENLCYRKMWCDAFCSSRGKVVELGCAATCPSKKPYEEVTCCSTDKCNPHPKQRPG

On to `CN(C)CCCNC(=O)[C@@H]1c2ccccc2C(=O)N(Cc2ccccc2Cl)[C@H]1c1ccc(CO)cc1`, for which the composite z-score in assay [1] was 0.0979; in [3], -0.505; in [4], -0.139; in assay [5] it was -0.464; in [6], -0.124; in [7], -0.114. Further, the composite z-score worked out at 0.213 in assay [8], 0.779 in assay [9] and 1.74 in [10]. This compound showed a z-score in assay [2] of -1.7.
As to `C=CCC(OC(C)=O)[C@@H]1[C@@H](N(Cc2cc3ccccc3o2)C(=O)c2ccc(-c3ccccc3)cc2)c2cc(OCCCO)ccc2N1C(=O)c1ccc2ccccc2c1` (stereo not given in full), the composite z-score is 0.143 in [1]; 0.0403 in [3]; 0.137 in [4]; 0.185 in [5]; -0.0398 in assay [6]; 0.0048 in [7]. The results for the composite z-score in assay [8], in assay [9] and in assay [10] were -0.466, 0.612 and 0.264, respectively. The same compound gave a z-score in assay [2] of -1.48.
On to `C[C@]1(C(=O)NC2CC2)c2ccccc2C(=O)N(Cc2ccccc2)[C@H]1c1ccc(CO)cc1`, for which the composite z-score was -0.614 in assay [1]; -1.25 in assay [3]; -0.875 in [4]; -0.629 in [5]; -0.148 in [6]; -0.352 in [7]. Besides, the results for the composite z-score in assay [8], in [9] and in assay [10] were 0.113, -0.0199 and -1.02, respectively. The z-score in assay [2] was -0.582.
Turning to `O=C1O[C@H](c2ccccc2)[C@H](c2ccccc2)N2[C@H]1[C@@H](C(=O)NC[C@H](O)c1ccccc1)[C@]1(C(=O)Nc3ccc(C#CCCO)cc31)[C@H]2c1ccc(OCCO)cc1`, the composite z-score in assay [1] is 1.1; in [3] it was -0.312; in assay [4], 1.1; in [5], 0.547; in assay [6], -0.0758; in assay [7], 0.241. Further, the composite z-score in assay [8] was 0.509; in [9], 0.213; in assay [10], 1.16. For the same compound, the z-score in assay [2] was -1.32.
On to `C=C(C(=O)CC[C@@H](OC(C)=O)c1ccc(CO)o1)C(C)C`, for which the composite z-score was -0.306 in assay [1]; 0.13 in [3]; -0.299 in [4]; -0.89 in assay [5]; -0.1 in assay [6]; 0.213 in assay [7]. Moreover, the composite z-score in [8] is 0.149; in [9], 1.73; in [10], 0.844. The z-score in [2] is -1.25.
In the case of `NC(=O)N1C(=O)C2C(C1=O)C1C=C(CCCO)C2C(c2cccs2)N1Cc1cccc(OC(F)(F)F)c1` (stereo not given), the composite z-score was 0.72 in assay [1]; -0.0132 in assay [3]; 0.155 in assay [4]; 0.632 in assay [5]; -0.0721 in [6]; 0.723 in [7]. The composite z-score in assay [8] was -0.0132; in assay [9], 1.06; in assay [10], 0.797. In [2], this compound displayed a z-score of -0.933.
With `O=C1NC(=O)C2C1C=CC(C(O)c1ccco1)N2Nc1ccccn1` (stereo not given), the composite z-score in assay [1] is -0.45; in [3], -0.111; in assay [4], -0.334; in assay [5], -0.0734; in [6], -0.2; in assay [7], 0.111. Further, the composite z-score in [8] is -0.295; in assay [9], 0.38; in assay [10], 0.0104. In addition, the z-score in assay [2] is 0.314.
Regarding `O=C1OCC=C[C@H]2OC34C=CCN(Cn5nnc6ccccc65)C(=O)[C@H]3N(CCCO)C(=O)[C@@H]4[C@@H]12` (stereo not given in full), the composite z-score was -0.408 in [1]; -0.573 in [3]; -0.0941 in assay [4]; 0.449 in [5]; -0.26 in [6]; 0.381 in assay [7]. For the same compound, the composite z-score in [8] is 0.0517; in assay [9], 0.529; in [10], -1.11. The compound also showed a z-score in assay [2] of 0.424.
As for `CCOC(=O)C[C@H]1[C@H](OC(=O)c2ccccc2-c2ccccc2)[C@@H](NC(=O)C2CCCCC2)c2cc(OCCCO)ccc2N1C(=O)Cc1ccc(OC)cc1`, the composite z-score in [1] is -0.312; in assay [3], -0.0221; in assay [4], -0.0561; in assay [5], -0.326; in assay [6], -0.12; in assay [7] it was -0.2. For the same compound, the composite z-score was -0.136 in [8], 0.3 in assay [9] and -0.0654 in assay [10]. In addition, the z-score in [2] was -1.44.
For `CC1=C([C@H](O)CCc2ccccc2)[C@H](CO)[C@@H]2C(=O)N(C)C(=O)[C@@H]2C1`, the composite z-score was 0.305 in assay [1]; 0.392 in assay [3]; 0.489 in assay [4]; -0.905 in [5]; -0.197 in assay [6]; -0.262 in assay [7]. For the same compound, the composite z-score in assay [8] was -0.416; in [9] it was 0.185; in assay [10], 0.224. In assay [2], this compound registered a z-score of -0.581.
Turning to `COC(=O)C(CC#Cc1ccc2c(c1)[C@]1(C(=O)N2)[C@H](C(=O)N2CCN(c3ncccn3)CC2)[C@H]2C(=O)O[C@H](c3ccccc3)[C@H](c3ccccc3)N2[C@@H]1c1ccc(OCCO)cc1)C(=O)OC`, the composite z-score in assay [1] is 1.45; in [3], 0.839; in assay [4], 0.918; in assay [5] it was 0.245; in assay [6], -0.0792; in [7], -0.144. Besides, the composite z-score worked out at 0.0574 in [8], 0.624 in assay [9] and 2.21 in assay [10]. This compound also came in with a z-score in [2] of -1.7.
Regarding `CCCNC(=O)[C@@H]1c2ccccc2C(=O)N(C(C)C)[C@H]1c1ccc(CO)cc1`, the composite z-score is 0.123 in [1]; -0.378 in assay [3]; -0.193 in assay [4]; 0.0439 in [5]; -0.104 in assay [6]; 0.0062 in [7]. The results for the composite z-score in assay [8], in assay [9] and in [10] were -0.287, 0.625 and -0.182, respectively. Also, the z-score in assay [2] is -0.362.
With `CCOC(=O)c1ccc(NC(=O)O[C@H]2[C@H](OC(=O)Nc3ccc4c(c3)OCO4)[C@@H](OC(=O)Nc3ccc4c(c3)OCO4)[C@@H](OC)O[C@@H]2CO)cc1`, the composite z-score in assay [1] is 1.27; in assay [3] it was 0.48; in assay [4], 0.517; in assay [5] it was -0.393; in [6] it was 0.0321; in [7], -0.0664. Moreover, the composite z-score is 1.08 in assay [8], 1.52 in assay [9] and 0.908 in assay [10]. In assay [2], this compound yielded a z-score of 1.5.
